Screening results deposited in PubChem BioAssay by National Center for Advancing Translational Sciences (NCATS).
Not all results are given here.
PINK1 expr mod: PINK1 expression modulation. PINK1 immunofluorescence, high-content cytometry, 24 h. 0.2% of 410,000 active. Potency, µM (doses to about 76.6 µM), hits mostly activators; active = well fitted activation curve with a large enough effect; cell line not stated here; also: nearly all actives have a fitted effect of over 65% in size
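PINK1 protein level read as immunofluorescence by microplate cytometer in a fixed, stained stable cell line after 24 h exposure to five compound concentrations, with CCCP as control.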
Pin1 inh: human Pin1 inhibition. Q13526. Pin1 FP peptide displacement, HiFluor488, 10 min. Potency, µM (series often up to 115 µM), usual class: inhibitors. 0.009% of 390,000 active. AID 504891; active = well fitted inhibition curve with a large enough effect in the polarisation, with a control signal flat, not every such curve was filed as active; the % refers to the polarisation
Target sequence (Q13526 whole entry, looked up): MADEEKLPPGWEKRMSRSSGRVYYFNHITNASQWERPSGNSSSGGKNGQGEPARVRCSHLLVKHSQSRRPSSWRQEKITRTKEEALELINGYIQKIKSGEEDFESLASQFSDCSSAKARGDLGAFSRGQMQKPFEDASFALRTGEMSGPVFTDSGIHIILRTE
HeLa tox: HeLa cytotoxicity, CellTiter-Glo readout; AID 1898; 230 tested, under 10 active; activity change, negative = cytotoxicity, % at 57.5 µM; shares compounds with AID 1631; HeLa viability, CellTiter-Glo ATP luminescence, 24 h; active = well fitted curve in the direction sought with a large enough effect
Large screens that a line does not name were inactive (follow-up assays come after a bar, where shown).

Cc1cc2c(s1)c1cnn(Cc3ccccc3F)c(=O)c1n2C(C)C	none (no result: PINK1 expr mod) | HeLa tox inactive
Cc1cc2c(s1)c1cnn(Cc3cccc(C)c3F)c(=O)c1n2C	none (no result: PINK1 expr mod)
Cc1cc2c(s1)c1cnn(Cc3cccc(Cn4ncc5c6sc(C)cc6n(C)c5c4=O)c3F)c(=O)c1n2C	none (no result: PINK1 expr mod) | HeLa tox inactive
Cc1cc2c(s1)c1cnn(Cc3cc(F)ccc3F)c(=O)c1n2C	none (no result: PINK1 expr mod)
Cc1cc2c(s1)c1cnn(Cc3c(F)c(F)cc(F)c3F)c(=O)c1n2C	none (no result: PINK1 expr mod) | HeLa tox inactive
COCc1ccc(CN2CCOc3c(cc(-c4ccc(SC)cc4)cc3OC)C2)o1	none (no result: Pin1 inh)
Cc1cc2c(s1)c1cnn(Cc3ccc(F)c(F)c3F)c(=O)c1n2C	none (no result: PINK1 expr mod) | HeLa tox inactive
COc1cc(=O)n2c(c1C(=O)NCc1ccsc1)CCN(Cc1nc3ccccc3[nH]1)CC2	none (no result: Pin1 inh)
